Cc1cnc(Nc2ccc(F)cc2Cl)nc1-c1c[nH]c(C(=O)N[C@H](CO)c2cccc(Cl)c2)c1 [Vertex 11e]
Kinases covered (MAPK1): MAPK1
Kinases covered (MAPK3): MAPK3

O=C1Nc2ccc(I)cc2C1=Cc1cc(Br)c(O)c(Br)c1 [GW305074X]
Kinases covered (MAPK3): MAPK3

CCOc1cc(N2CCC(O)CC2)ccc1Nc1ncc2c(n1)N(C)c1ccccc1C(=O)N2C [XMD8-92]
Kinases covered (MAPK7): MAPK7

CCOc1cc(C(=O)N2CCC(N3CCN(C)CC3)CC2)ccc1Nc1ncc2c(n1)N(C1CCCC1)c1ccccc1C(=O)N2C [ERK5-IN-1]
Kinases covered (MAPK7): MAPK7

CN(C)C/C=C/C(=O)Nc1ccc(C(=O)Nc2cccc(Nc3ncc(Cl)c(-c4c[nH]c5ccccc45)n3)c2)cc1 [THZ1]
Kinases covered (MAPK8): MAPK8

FC1=CC(C3=NC2=CC(OC)=C(OC)C=C2C(N[C@H]4[C@H]([C@](C)(O)C)CNC4)=N3)=C(O)C=C1.Cl.Cl [CCT241533]
Kinases covered (MARK3): MARK3

NS(=O)(=O)c1ccc(N/N=C2\C(=O)Nc3ccc(C(=O)NCCc4c[nH]cn4)cc32)cc1 [GW300660X]
Kinases covered (MELK): MELK

CC(C)COC(=O)c1ccc2c(c1)/C(=C/Nc1ccc(S(N)(=O)=O)cc1)C(=O)N2 [GW416981X]
Kinases covered (MELK): MELK

— paper PMC7826789 (International Journal of Molecular Sciences, 2021)
